Laboratory results published in PubChem BioAssay AID371 (SRMLSC, 2006).
Screen size: about 3,300 compounds; about 280 (8.5%) were called active.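 The calls were made as follows: active = mean growth inhibition over the two runs of 50% or more; inactive = mean growth inhibition under 50%.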 For the sample, actives were picked, then their nearest neighbours and some compounds at random.

Experiment: A549 NSCLC cell proliferation inhibitors – ATP luminescence, human non-small cell lung line, primary screen (AID 371);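 also: compound exposure lasted 72 h before the ATP read; 0% = untreated cell signal and 100% = no luminescence left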
Details: at 10 µM, hits give high values

Row | Structure (SMILES) | growth inhibition
1 | C=CCn1c(=N)c(C(=O)OCC)cc2c(=O)n3cccc(C)c3nc21 | 16.9% (inactive)
2 | Cn1c(=O)n(C)c2cc(C(=O)c3ccccc3)ccc21 | 5.5% (inactive)
3 | COC(=O)/C=c1/s/c(=C(/C#N)C(=O)N2CCCCC2)n(-c2ccccc2)c1=O | -4.39% (inactive)
4 | COc1ccc(C2C(C#N)=C(SC)NC3=C2C(=O)CC(C)(C)C3)cc1 (stereo not drawn) | 11.2% (inactive)
5 | CCCCc1nc(NCCNC(=O)c2ccco2)c(C#N)c2c1CSC(C)(C)C2 | 56.1% (active)
6 | Cn1c(=O)c2c3c(sc2n2c(SCc4ccccc4)nnc12)CCCC3 | 8.25% (inactive)
7 | CN1CCCN(C(c2ccccc2)c2ccc(Cl)cc2)CC1 (stereo not drawn) | 78.7% (active)
8 | COc1ccccc1C1/C(=C(/O)c2ccc(C)cc2)C(=O)C(=O)N1CCN1CCOCC1 (stereo not drawn) | 2.55% (inactive)
9 | C=CC[N+](C)(C)CCCNC(=O)/C=N/O | -6.91% (inactive)
10 | CSc1nc(C)c2c(c1C#N)CCCC2 | 11.1% (inactive)
11 | CCC(C(=O)OCCN(CC)CC)c1ccccc1 (stereo not drawn) | 5.51% (inactive)
12 | N#CC1=C(SCC(=O)c2ccccc2)NC2=C(C(=O)CCC2)C1c1ccco1 (stereo not drawn) | 69% (active)
13 | COC(=O)CCc1c(C)[nH]c(C(=O)OCc2ccccc2)c1C | 3.52% (inactive)
14 | CCCCC(=O)O[C@]1(C(=O)CO)CC[C@H]2[C@@H]3CCC4=CC(=O)CC[C@]4(C)[C@H]3[C@@H](O)C[C@@]21C | 21.6% (inactive)
15 | CO[C@H]1C[C@@H]2CC[C@@H](C)[C@@](O)(O2)C(=O)C(=O)N2CCCC[C@H]2C(=O)O[C@H]([C@H](C)C[C@@H]2CC[C@@H](O)[C@H](OC)C2)CC(=O)[C@H](C)C=C(C)[C@@H](O)[C@@H](OC)C(=O)[C@H](C)C[C@H](C)C=CC=CC=C1C | 65.2% (active)
16 | CCN(CC)CCN1C(=O)C(=O)/C(=C(/O)c2ccc(OC)cc2)C1c1ccco1 (stereo not drawn) | 2.24% (inactive)
17 | COc1cccc(/C=C2/CN(C)CC3=C2OC(N)=C(C#N)C3c2cccc(OC)c2)c1 (stereo not drawn) | 67.5% (active)
18 | CCOC(=O)CSc1nc(C)c(C(C)=O)cc1C#N | 7.6% (inactive)
19 | CC(C)c1nc2sc3c(c2c(=O)o1)CCCC3 | 0.69% (inactive)
20 | O=C(Oc1oc(-c2ccco2)nc1C=Nc1ccccc1)c1ccoc1 | 34.4% (inactive)
21 | CC(C)Oc1ccc(Cc2c(O)nc(NCCCN(C)C)[nH]c2=O)cc1 | -4.15% (inactive)
22 | N/C(=N\c1nc2ccccc2o1)NC(=O)c1ccccc1NC(=O)c1ccccc1 | 69.5% (active)

Row | Structure (SMILES) | growth inhibition
23 | CN1CCN(CCCN2c3ccccc3Sc3ccc(Cl)cc32)CC1 | 0.16% (inactive)
24 | C/C=C(/C(=C/C)c1ccc(O)cc1)c1ccc(O)cc1 | 50.9% (active)
25 | CCC(=O)Nc1nc2ccccc2n1CCN(C)C | 4.62% (inactive)
26 | Cn1ncc2c(Nc3ccccc3Br)ncnc21 | 4.98% (inactive)
27 | Cc1ccc2[nH]c3c(N4CCN(Cc5ccccc5)CC4)ncnc3c2c1 | 80.6% (active)
28 | Cc1nc2sc(C)c(C)c2c(=O)o1 | 3.93% (inactive)
29 | CC1(C)CC(=O)C=C(N=CC2=C(O)CC(C)(C)CC2=O)C1 | 1.19% (inactive)
30 | CCCCCC(=O)O[C@]1(C(C)=O)CC[C@H]2[C@@H]3CCC4=CC(=O)CC[C@]4(C)[C@H]3CC[C@@]21C | 73.5% (active)
31 | COc1cc2nc(-c3ccccc3)nc(N3CCCC3)c2cc1OC | 2.86% (inactive)
32 | CN(C)CC(O)COc1ccc(C(C)(C)c2ccc(OCC(O)CN(C)C)cc2)cc1 (stereo not drawn) | 89.2% (active)
33 | Nc1c2c(nc3ccccc13)N(C1CCCCC1)CC2 | 38.8% (inactive)
34 | CCOC(=O)C1=C(C)OC(N)=C(C#N)C1c1cc2ccccc2nc1N1CCCCC1 (stereo not drawn) | 22.5% (inactive)
35 | Cc1ccc(Cn2ncc3c(N4CCOCC4)ncnc32)cc1 | 19.4% (inactive)
36 | CCN(CC)CCNc1ncnc2c1[nH]c1ccc(OC)cc12 | 42.2% (inactive)
37 | Cc1cc(C)n(C(=O)CSc2nc3ccccc3o2)n1 | -7.75% (inactive)
38 | COCCCNC(=O)C(C#N)c1nc2ccccc2nc1N1CCCC1 (stereo not drawn) | 9.56% (inactive)
39 | COc1cc(C2C(C#N)=C(N)Oc3cc(N)ccc32)cc(OC)c1OC (stereo not drawn) | 51.6% (active)
40 | CC1(C)Cc2nc3sc4c(N(CCO)CCO)ncnc4c3cc2CO1 | 2.92% (inactive)
41 | COC(=O)CNC(=O)c1c(C)cc(=O)oc1C | 0.81% (inactive)
42 | Cn1c(=O)n(CCC(=O)O)c2ccccc21 | 1.48% (inactive)
43 | Cn1c(=O)c2c(nc(NCc3ccc4c(c3)OCO4)n2Cc2ccccc2F)n(C)c1=O | 43.4% (inactive)
44 | CCOC(=O)c1c(NC(=O)CCN2CCOCC2)sc2c1CC(C)(C)OC2 | 5.84% (inactive)

Row | Structure (SMILES) | growth inhibition
45 | O=C(N(c1ccccc1)c1ccccc1)n1ccnc1 | 7.93% (inactive)
46 | COc1ccc(N2C(=O)CC(N(Cc3ccc(S(N)(=O)=O)cc3)C(C)=O)C2=O)cc1 (stereo not drawn) | 0.97% (inactive)
47 | COc1cc(-n2c3nc4ccccc4nc3c3c(=O)n(Cc4ccco4)cnc32)cc(OC)c1OC | 4.1% (inactive)
48 | CCN(CC)CCCN1C(=O)C(=O)/C(=C(/O)c2ccc(Cl)cc2)C1c1ccccn1 (stereo not drawn) | -16.8% (inactive)
49 | N#CC1=C(SCC(=O)c2ccc(Cl)cc2)NC2=C(C(=O)CCC2)C1c1ccco1 (stereo not drawn) | 80% (active)
50 | COCc1cc(=O)[nH]c(Nc2nc3ccc(C)cc3o2)n1 | 70.6% (active)
51 | CCSc1nc(N)c2c3c(sc2n1)CCC3 | 6.53% (inactive)
52 | c1ccc2c(c1)[nH]c1c(N3CCC4(CC3)OCCO4)ncnc12 | 34% (inactive)
53 | CC(=O)O[C@]1(C(C)=O)CC[C@H]2[C@@H]3C[C@H](C)C4=CC(=O)CC[C@]4(C)[C@H]3CC[C@@]21C | 50% (inactive)
54 | Cn1c(N2CCOCC2)nc2c1c(=O)n(Cc1ccc(Cl)cc1)c(=O)n2C | 17.2% (inactive)
55 | CCNC(=O)N(C(=O)NCC)n1c(C)nnc1C | -3.85% (inactive)
56 | Oc1c(I)cc(I)c2cccnc12 | 74.1% (active)
57 | Cc1sc(-n2c(C)cc(/C=N/n3cnnc3)c2C)c(C#N)c1C | 19.6% (inactive)
58 | COc1ccc(-n2c(SCC(N)=O)nc3sc4c(c3c2=O)CCN(C)C4)cc1 | 8.23% (inactive)
59 | CC(=O)O[C@H]1C(=O)[C@]2(C)[C@H]([C@H](OC(=O)c3ccccc3)[C@]3(O)C[C@H](OC(=O)[C@H](O)[C@@H](NC(=O)c4ccccc4)c4ccccc4)C(C)=C1C3(C)C)[C@]1(OC(C)=O)CO[C@@H]1C[C@@H]2O | 65.8% (active)
60 | CCCCCOc1ccc(C(=O)NCC(=O)NCC(=O)OCC)cc1 | 36.1% (inactive)
61 | Cc1nc2oc(C(=O)c3ccc(Br)cc3)c(N)c2c2c1COC(C)(C)C2 | 24.5% (inactive)
62 | CC(O)CNc1nc2c(c(=O)n(C)c(=O)n2C)n1Cc1cccc(C(F)(F)F)c1 (stereo not drawn) | 22.2% (inactive)
63 | COC(=O)CC1=C(C(=O)OC)C(c2ccncc2)C(C#N)=C(N)O1 (stereo not drawn) | 3.31% (inactive)
64 | O=C1NC(=O)C(c2cn(-c3ccccc3)nc2-c2ccc(F)cc2)N1 (stereo not drawn) | 10.6% (inactive)
65 | O=C(c1cncc(Br)c1)N1CCCc2ccccc21 | 8.54% (inactive)
66 | Cc1cc(C)n(CC2CC(=O)N(c3ccc(F)c(Cl)c3)C2=O)n1 (stereo not drawn) | 1.52% (inactive)

Row | Structure (SMILES) | growth inhibition
67 | COc1ccc(CC(=O)OCN2C(=O)c3ccccc3C2=O)cc1 | 2.96% (inactive)
68 | CCN(CC)c1nc(-c2cccc(OC)c2O)nc2ccccc12 | 13.8% (inactive)
69 | CC1(C)Cc2c(C#N)c(N3CCOCC3)nc(Cc3ccccc3)c2CO1 | 16.7% (inactive)
70 | COc1cccc(OC)c1C(=O)Nc1nc2ccc(S(C)(=O)=O)cc2s1 | 11.2% (inactive)
71 | Cc1ccc(CNC(=O)c2cc3c(=O)n4ccccc4nc3n(Cc3ccco3)c2=N)cc1 | 92.5% (active)
72 | Cc1nnc(N2CCOCC2)c2ccccc12 | -0.2% (inactive)
73 | CC1(C(=O)CSc2nc3ccccc3s2)CCC(=O)O1 (stereo not drawn) | 3.38% (inactive)
74 | c1csc(-c2nn3c(C4CCCCC4)nnc3s2)c1 | 7.39% (inactive)
75 | CCN(CC)CCOC(=O)C(c1ccccc1)c1ccccc1 | 2.67% (inactive)
76 | COc1ccc(/C(O)=C2/C(=O)C(=O)N(CCCN(C)C)C2c2ccco2)cc1Cl (stereo not drawn) | 3.4% (inactive)
77 | CCOC(=O)c1cc2c(=O)n3cccc(C)c3nc2n(C)c1=N | 27.1% (inactive)
78 | N#Cc1ccc(-c2ccco2)nc1SCC(=O)c1ccc(Cl)cc1 | 36.8% (inactive)
79 | Cc1oc2cc(O)cc(C)c2c(=O)c1-c1cnn(-c2ccccc2)c1 | 59% (active)
80 | COc1ccc2c(C)nc(Nc3nc(C)cc(C)n3)nc2c1 | 2.87% (inactive)
81 | CC12CN3CC(=O)N4CC5(C)CN(CC(C)(C4)C5=O)C(=O)CN(C1)CC(C)(C3)C2=O | 1.18% (inactive)
82 | C=CCOc1nc(-c2ccncc2)nc2ccccc12 | 18.5% (inactive)
83 | CCOC(=O)c1nc2nc(C)c(Cl)c(=O)n2[nH]1 | -2.82% (inactive)
84 | CC1CC(C(F)(F)F)n2ncnc2N1 (stereo not drawn) | 2.4% (inactive)
85 | CCOC(=O)C1=C(CSc2nc3c(cc2C#N)CCC3)OC(N)=C(C#N)C1c1ccccc1 (stereo not drawn) | 21% (inactive)
86 | CCCC(=O)N1CCN(c2nc(CC(C)C)c3c(c2C#N)CCC3)CC1 | 53.8% (active)
87 | C=CCSc1nnc2n(CCc3ccccc3)c(=O)c3c4c(sc3n12)COC(C)(C)C4 | 12.2% (inactive)
88 | CCOC(=O)C1=C(c2ccccc2)NC(SCC(=O)Nc2ccccc2C)=C(C#N)C1c1ccco1 (stereo not drawn) | 38.8% (inactive)
